# Inconclusive results are not listed. Entries that show only a call come without a potency. Activity calls are given as the source filed them. Calls follow the shape of the dose curve; as a rule, active = well fitted inhibition curve with a large enough effect; inconclusive = small, poorly fitted or top-dose-only effect; inactive = flat fitted curve, though single readings scatter.
# Molecular target: Calcium and integrin-binding protein 1 (Homo sapiens) (UniProt Q99828)
# Assay: Primary qHTS for Identification of Calcium Integrin Binding Protein 1 (CIB1) Competitor (AID 1508620)
# Details: CIB1-GST / FITC-alphaIIb peptide fluorescence polarization; series mostly up to 114 µM
# Summary of the method: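 Fluorescence polarization competition: CIB1-GST (1 uM final) preincubated with compound 15 min at room temperature, then FITC-labeled alphaIIb peptide (100 nM final) added for another 15 min. Polarization read at Ex 480/Em 540.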
# Potency is read from the fitted curve at half-maximal effect.
# Calcium and integrin-binding protein 1 (Homo sapiens), sequence (Q99828 whole entry, looked up): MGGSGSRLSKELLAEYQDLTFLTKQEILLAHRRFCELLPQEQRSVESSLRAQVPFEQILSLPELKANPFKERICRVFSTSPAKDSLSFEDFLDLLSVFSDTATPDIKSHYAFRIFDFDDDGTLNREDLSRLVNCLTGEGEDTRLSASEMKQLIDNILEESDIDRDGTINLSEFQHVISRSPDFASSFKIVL
row,SMILES,Potency
1,CCOc1ccc(CCNC(=O)c2cc3c(s2)CCC3)cc1OCC,inactive
2,Cc1cc(C)nc(NC(=S)N2CCN(c3ccc(F)c(Cl)c3)CC2)c1,inactive
3,FC(F)(F)c1cccc(Nc2ccc(CNc3nc(-c4ccccc4C(F)(F)F)nc4ccccc34)cc2)c1,inactive
4,O=S(=O)(c1ccc2c(c1)OCCO2)N1CCN(S(=O)(=O)c2ccccc2F)CC1,inactive
5,Nc1ncnc2c1ncn2[C@@H]1O[C@H](CN[S+](=O)([O-])NC(=O)c2cccc(-c3noc(-c4ccccc4F)n3)c2)[C@@H](O)[C@H]1O,inactive
6,CCN(CC)C(=O)COC(=O)c1ccc(S(C)(=O)=O)c([N+](=O)[O-])c1,inactive
7,Cc1cc(C)nc(NC(=S)N2CCN(c3ncc(Cl)cc3Cl)CC2)c1,inactive
8,N#Cc1nc(Nc2cccc([N+](=O)[O-])c2)nc(NC2CCCC2)n1,inactive
9,COc1ccc(NC(=O)c2[nH]c(C)c(C(C)=O)c2C)cc1S(=O)(=O)Nc1cccc(C#N)c1,inactive
10,Cc1ccc(OCCn2c(CCNC(=O)CCN3CCCCC3)nc3ccccc32)cc1,inactive
11,O=C(C1CCN(c2nc(-c3ccc(Br)cc3)cs2)CC1)N1CCNCC1,inactive
12,CCOC(=O)c1ccc(O)c2ncc(NCC3CCCN(CCc4ccccc4)C3)cc12 (centres undefined),inactive
13,N#Cc1nc(Nc2cc(F)cc(F)c2)c2ncn(CCN3CCCC3)c2n1,inactive
14,c1ccc(CN(Cc2ccccc2)Cc2nnc(-c3cc4ccccc4[nH]3)o2)cc1,inactive
15,Cc1ccc(NS(=O)(=O)c2cc3c(cc2N2CCCC2)NC(=O)CC3)cc1C,inactive
16,Cc1ccc(NS(=O)(=O)c2cc3c(cc2F)NC(=O)CC3)cc1C,inactive
17,Cc1cc2c(s1)c1cnn(Cc3c(C)cc(F)cc3C)c(=O)c1n2C,inactive
18,COc1ccc(CN(Cc2ccccc2)C(=O)c2ccc(OC)cc2O)cc1,inactive
19,O=C(Nc1ccc(Cl)c(Cl)c1)Nc1nnc(C2CCCCC2)s1,inactive
20,O=C(CSc1nnc(-c2cccc(S(=O)(=O)N3CCCC3)c2)n1-c1ccccc1)Nc1ccc(Cl)cc1,inactive

row,SMILES,Potency
1,NC(=O)C1CCN(c2nccc(-c3ccc4c(c3)OCCO4)n2)CC1,inactive
2,Cc1cc(NS(=O)(=O)Cc2ccc(NC(=O)Cc3ccc(Cl)c(Cl)c3)cc2)no1,inactive
3,Cc1cc(N2C(=O)c3ccccc3C2=O)no1,inactive
4,N#Cc1ccc(-c2ccc(-c3nc4ccccc4c(=O)[nH]3)o2)cc1,inactive
5,COc1ccc2cc3cc(C(=O)Nc4ccc(F)cc4)sc3nc2c1,inactive
6,O=C(O)c1ccc(O)c2ncc(N3CCCN(CCc4ccncc4)CC3)cc12,inactive
7,Cc1cc(C)nc(NC(=S)N2CCN(c3ncccc3Cl)CC2)c1,inactive
8,NC(=O)C1CCN(c2nc(-c3ccccc3)cs2)CC1,inactive
9,Cc1cc(C)nc(NC(=S)N2CC3CN(c4ccc(Cl)cc4C(F)(F)F)CC3C2)c1 (centres undefined),inactive
10,Nc1nnc(-c2cccc3ccccc23)o1,inactive
11,O=C(CN1C(=O)N/C(=C\c2cccn2-c2cccc(C(=O)O)c2)C1=O)Nc1cccc(Cl)c1,inactive
12,Fc1ccccc1-c1nc(-c2ccc(-c3nn[nH]n3)cc2)no1,inactive
13,O=S(=O)(Nc1cccc2cccnc12)c1ccccc1,inactive
14,N#Cc1cccc(OC2=NS(=O)(=O)c3ccccc32)c1,inactive
15,O=Cc1c(-c2ccccc2)no[n+]1[O-],50.1 µM (active)
16,O=S(=O)(NCCCCCCNS(=O)(=O)c1c(F)cccc1F)c1ccc2c(c1)OCCO2,inactive
17,O=C(CSc1nnc(-c2cccc(S(=O)(=O)N3CCCC3)c2)n1-c1ccccc1)Nc1ccccc1,inactive
18,CC(=O)c1ccc(-c2csc3ncnc(Sc4nnnn4C)c23)cc1,inactive
19,CN(Cc1cccs1)c1ncnc2ccc(-c3ccc4cnn(C)c4c3)cc12,inactive

# — PubChem BioAssay (NCATS)
